Bioassay records from PubChem.
TWEAK Fn14 block: TWEAK-Fn14 signaling inhibition | inhibition, % at 10 µM | AID 1159606 | 360,000 tested, 2% active | TWEAK-stimulated Fn14 reporter cells, luciferase luminescence, 8 h; in the data active = inhibition above about 50%
LMP1 NFkB inh: Epstein-Barr LMP1 NF-kappaB reporter inhibition; 350,000 tested, 0.69% active; inhibition, % at 12.5 µM; LMP1-induced NF-kappaB luciferase reporter cells, luminescence; in the data active = inhibition above about 41%; inconclusive = no clear call, values can overlap the other calls;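 note: 0% = neutral control wells and 100% = reference inhibitor control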
Shn3 3UTR inh: Schnurri-3 reporter inhibition in Clone20 osteoblasts; Clone20 osteoblast Shn3 3'UTR firefly luciferase, 24 h; inhibition, % at 12.5 µM; 360,000 tested, 0.52% active;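 active = mean inhibition of at least 75% with every replicate also reaching 75%; inconclusive = mean inhibition at least 75% but some replicate below; inactive = mean inhibition below 75%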;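 note: 0% = median of neutral control wells and 100% = pilot-screen positive control compound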
TRPM1 prom inh: inhibitors of MITF-driven TRPM1 promoter in melanoma cells | SK-MEL-5 TRPM1 promoter luciferase, 24 h | inhibition, % at 12.5 µM | 330,000 tested, 0.83% active | AID 488899;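 active = mean inhibition across replicates of 60% or more, whatever share of single replicates reaches that level; inconclusive = some that reach 60%, reason not given; inactive = mean inhibition across replicates below 60%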
HIF-2a inh: blocks HIF-2a reporter activity; 786-0 RCC cells HIF-2a reporter, luciferase luminescence, overnight; inhibition, % at 18.8 µM; 360,000 tested, 0.72% active; AID 624352;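 active = inhibition of the luminescence signal of 40% or more relative to plate controls, in a single-dose primary screen at 18.75 µM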
TROY NFkB inh: blocks TROY-dependent signaling in reporter cells. Q293 LMP1-TROYcd NF-kB luciferase reporter, 4 h. inhibition, % at 10 µM. 360,000 tested, 0.98% active;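 active = compounds whose plate-normalised and pattern-corrected inhibition of the luciferase reporter signal at the single screening dose is 50% or more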
An asterisk follows results filed as active; ? = inconclusive; . = no result given; ! = not confirmed by another sample. Most compounds without a hit are left out; they make up all but 3.4% or so of the library.

SMILES	TWEAK Fn14 block	LMP1 NFkB inh	Shn3 3UTR inh	TRPM1 prom inh	HIF-2a inh	TROY NFkB inh
Cn1ccc2cc(-c3csc(N4CCC(C(N)=O)CC4)n3)ccc21	11	-1	-8	12	0	-5
CCOC(=O)c1c(NC(=O)COc2ccccc2OCC)sc2c1CC(C)(C)NC2(C)C	4	4	-86	84*	18	-7
N=C1S/C(=C\c2ccc(-c3cccc(Cl)c3)o2)C(=O)N1c1nccs1	90*	22	?	48	1	-6
O=C1C=CC(c2ccccc2)(c2ccccc2)CC1	-8	-3	-1	1	2	-10
Nc1ccc(-c2nc3ccccc3o2)cc1	18	-2	-24	0	-130	-42
COc1ccc(-n2ncc3c(N4CCCCC4)ncnc32)cc1	104*	76*	82	84*	81*	86*
N=C(N)c1ccccc1	4	82*!	-9	-1	-17	-2
COc1ccc(C(=O)Nc2ccccc2C(=O)Nc2ccccc2C(=O)O)cc1	-3	-10	-136	-39	-304	6
Cc1ccccc1CSc1nnc([C@@H]2CCCN2)o1	-16	53*	-25	-4	10	-8
O=C1CCC([N+](=O)[O-])C(c2ccccc2F)N1 (stereo unspecified)	-9	2	8	.	7	23
Cc1ccccc1C1=C/C(=C(\SS/C(C(=O)c2ccc(OCC(=O)O)c(Cl)c2Cl)=C2\C=C(c3ccccc3C)SS2)C(=O)c2ccc(OCC(=O)O)c(Cl)c2Cl)SS1	57*	13	27	8	11	39
O=C(/C=C/c1cccc([N+](=O)[O-])c1)N1CCN(c2ccccn2)CC1	-3	-5	-7	14	10	0
COc1ccc(-c2nnc(Nc3nc4c(OC)cccc4s3)o2)cc1	-19	10	10	-6	-326	-16
CC(=O)/C(N=Nc1cccc(C(F)(F)F)c1)=C(\C)O	15	1	13	-12	9	-3
Cc1cc(C)c(CN2CCN(CCCn3cnc(C(=O)Nc4ccc(C)c(C)c4)n3)CC2)c(C)c1	-15	6	5	84*	-20	12
COc1ccc2c(c1)c(CC(=O)NCc1cc([N+](=O)[O-])ccc1O)c(C)n2C(=O)c1ccc(Cl)cc1	43	-1	1	10	5	62*
Cc1ccc(C(=O)/C=C2\NCCNC2=O)cc1	15	10	-45	-30	-137	-28
C[C@@H]1CN([C@H](C)CO)C(=O)CCCn2nncc2CO[C@@H]1CN(C)S(C)(=O)=O	3	9	-12	.	-13	-8
CC(=O)n1c2c(c3ccccc31)OC(N)=C(C#N)C2c1ccc(C(C)C)cc1 (stereo unspecified)	89*	-13	-48	5	-160	79*
CC(=O)Nc1ccc(NC(=O)CCNC(=O)c2ccccc2Cl)cc1	4	-6	-27	-8	29	-12
COc1cc(C(=O)O/N=C(\N)c2cccc([N+](=O)[O-])c2)cc(OC)c1OC	62*	0	-9	-8	-27	-1
COC(=O)c1ccccc1OCc1cc(=O)oc2ccc(C)cc12	-27	.	7	.	-1	4
COc1cc(CNC(=O)OC2CC3CC2[C@H]2CCCCN2C3=O)cc(OC)c1 (stereo partly specified)	-20	.	.	.	6	2
Cc1[nH]c2ccccc2c1/C=C/c1nc2ccccc2c(=O)n1CCO	13	-27	24	-18	-8	55*
Cc1ccc(C(=O)Nc2ccc3c(c2)OCCO3)cc1	84*	43*	32	36	22	43
SMILES	TWEAK Fn14 block	LMP1 NFkB inh	Shn3 3UTR inh	TRPM1 prom inh	HIF-2a inh	TROY NFkB inh
CCN1CCN(Cc2ccc(NC(=O)c3ccc(C)c(NC(=O)c4cncc(-c5cccs5)c4)c3)cc2C(F)(F)F)CC1	-102	71*	88*	97*	48*	-15
O=C(NCc1ccccn1)c1nc(Cn2ccc([N+](=O)[O-])n2)no1	-6	-5	6	0	10	1
CCOc1ccc(NC(=O)CSc2nnc(C3CC3)n2C2CC2)cc1	-2	8	-8	-13	-28	4
O=C(COc1ncnc2ccc(Br)cc12)Nc1ccc(N2CCOCC2)cc1	3	2	-12	5	11	-11
O=C(c1cccc(Br)c1)c1nc2ccccc2[nH]c1=O	-7	.	-16	.	-8	3
CN(C)CCNc1nc2sc3c(c2c(=O)n1CCc1ccccc1)CCCCC3	-48	-9	-21	90*	-84	-97
COCCNC(=O)c1cccc2c1C(=O)c1ccc(N3CCOCC3)cc1S2(=O)=O	-5	-4	-29	-3	-4	-13
CC1CN(c2nc3ccccn3c(=O)c2/C=C(\C#N)C(N)=O)CC(C)O1 (stereo unspecified)	91*	-8	0	-6	5	-22
Cc1ccc2nc(C(F)(F)F)c(C#N)c(N)c2c1	64*	-33	-22	26	-31	53*
O=c1c2ccccc2sc2c(CO)ccc(NCCN3CCCCC3)c12	-37	-12	-7	15	55*	-13
COc1ccc(-n2ncc3c(NCC(C)C)ncnc32)cc1	50*	7	-10	-1	-115	31
COc1ccc(C(C#N)=C2C=CC(=NO)C(C)=C2Cl)cc1	25	-2	16	-4	-27	-4
CC(C)C(=O)N1CCN(c2ccc(NC(=O)c3ccc(Br)o3)cc2)CC1	-17	-9	3	-14	-19	-16
CC(C)Nc1ncnc2ccc(Br)cc12	78*	37	78	9	28	34
C=C1C(=O)C=C2CN(C(=O)c3ccccc3)[C@@](Cc3ccc(F)cc3)(C(=O)OC)[C@@H]12	105*	94*	95*	99*	97*	81*
COc1ccc(N2CCCn3c2nc2c3c(=O)n(CCN3CCOCC3)c(=O)n2C)cc1	12	4	-14	5	3	26
CC(=O)N1CCCc2cc(S(=O)(=O)N3CCCC(C(=O)N4CCN(c5cc(C)ccc5C)CC4)C3)ccc21 (stereo unspecified)	54*	16	63	18	9	44
O=C(Nc1nc2ccccc2s1)c1ccc(OCC2CCCO2)cc1 (stereo unspecified)	93*	7	25	16	-96	78*
CCCCN(CC)CCNC(=O)c1cc2c(C)nc3ccccc3c2o1	-4	-20	52	0	12	-11
Cc1c(C(=O)NN)nn(-c2ccc(Cl)cc2)c(=O)c1C#N	65*	-3	30	46	6	55*
O=S(=O)(c1ccc(Cl)cc1)n1ccc2cccnc21	-5	-5	98*	1	22	-23
